# Assay results published in PubChem BioAssay (NCATS).
# Results filed as inconclusive are left out. Where a call stands in place of a potency, no number is given. The source made the active and inactive calls. Calls follow the shape of the dose curve; as a rule, active = well fitted inhibition curve with a large enough effect; inconclusive = small, poorly fitted or top-dose-only effect; inactive = flat fitted curve, though single readings scatter.
# Columns and labels:
# Assay in all cases: qHTS profiling for inhibitors of Plasmodium falciparum proliferation (AID 504749); also: nearly all actives have a fitted effect of over 60% in size
# Conditions in all cases: P. falciparum in erythrocytes, SYBR Green DNA, 72 h; series mostly up to 28.7 µM
# Dd2 = test system: Dd2
# Method in brief: (§1)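 SYBR Green fluorescence (ex 485 nm, em 535 nm) reports parasite DNA after 72 h compound exposure of infected red cells at 0.3% parasitemia, 2.5% hematocrit; signal normalized to 0.29 uM artemisinin and vehicle wells.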
# ECU = test system: ECU
# Method in brief: as §1
# FAB9 = test system: FAB9
# Method in brief: as §1
# GB4 = test system: GB4
# Method in brief: as §1
# HB3 = test system: HB3
# Method in brief: as §1
# ICS = test system: ICS
# Method in brief: as §1
# JCK = test system: JCK
# Method in brief: as §1
# N140 = test system: N140
# Method in brief: as §1
# P94_40 = test system: P94_40
# Method in brief: as §1
# PAD = test system: PAD
# Method in brief: as §1
# PC15 = test system: PC15
# Method in brief: as §1
# PC26 = test system: PC26
# Method in brief: as §1
# PC49 = test system: PC49
# Method in brief: as §1
# DIV30 = test system: DIV30
# Method in brief: as §1
# P93_24 = test system: P93_24
# Method in brief: as §1
# SC27B = test system: SC27B
# Method in brief: as §1
# TAB109 = test system: TAB109
# Method in brief: as §1
# TAB113 = test system: TAB113
# Method in brief: as §1
# DIV14 = test system: DIV14
# Method in brief: as §1
# DIV17 = test system: DIV17
# Method in brief: as §1
# Potency is read from the fitted curve at half-maximal effect.
Compound,Potency (Dd2),Potency (ECU),Potency (FAB9),Potency (GB4),Potency (HB3),Potency (ICS),Potency (JCK),Potency (N140),Potency (P94_40),Potency (PAD),Potency (PC15),Potency (PC26),Potency (PC49),Potency (DIV30),Potency (P93_24),Potency (SC27B),Potency (TAB109),Potency (TAB113),Potency (DIV14),Potency (DIV17)
CCC1(C2=NCCN2)Cc2ccccc2O1 (stereo not drawn),10 µM (active),inactive,inactive,8.49 µM (active),inactive,inactive,inactive,12.6 µM (active),12.6 µM (active),inactive,inactive,inactive,inactive,–,–,–,–,–,–,–
c1ccc2c(c1)OCC(C1=NCCN1)O2 (stereo not drawn),inactive,inactive,inactive,–,inactive,–,inactive,inactive,inactive,inactive,inactive,inactive,–,inactive,inactive,inactive,inactive,inactive,–,–
c1ccc2c(c1)Nc1ccccc1S2,inactive,–,inactive,3.79 µM (active),–,12.6 µM (active),inactive,inactive,–,–,–,–,inactive,–,–,inactive,–,inactive,6.75 µM (active),7.57 µM (active)
Fc1ccc(C(OCCN2CCN(CCCc3ccccc3)CC2)c2ccc(F)cc2)cc1,–,10 µM (active),–,15.1 µM (active),8.91 µM (active),3.55 µM (active),11.2 µM (active),5.01 µM (active),7.94 µM (active),8.91 µM (active),11.2 µM (active),12 µM (active),8.91 µM (active),–,4.47 µM (active),8.91 µM (active),7.94 µM (active),8.91 µM (active),10.7 µM (active),10.7 µM (active)
CCN(CC)CCN1C(=O)CN=C(c2ccccc2F)c2cc(Cl)ccc21,–,inactive,inactive,–,inactive,–,inactive,inactive,–,inactive,inactive,inactive,inactive,inactive,–,inactive,–,inactive,–,inactive
CC1NCCOC1c1ccccc1 (stereo not drawn),inactive,inactive,inactive,–,inactive,inactive,inactive,inactive,inactive,inactive,inactive,inactive,inactive,inactive,inactive,inactive,inactive,inactive,–,inactive
C=C1CC[C@@]2(O)[C@H]3Cc4ccc(O)c5c4[C@@]2(CCN3CC2CC2)[C@H]1O5,–,inactive,inactive,–,inactive,inactive,inactive,inactive,inactive,inactive,inactive,inactive,inactive,inactive,inactive,inactive,inactive,inactive,–,inactive
COc1ccc(C(CN(C)C)C2(O)CCCCC2)cc1 (stereo not drawn),–,inactive,inactive,–,inactive,inactive,inactive,–,inactive,inactive,inactive,–,inactive,inactive,inactive,inactive,inactive,inactive,inactive,–
NCCc1cc(O)c(O)cc1O,–,inactive,inactive,inactive,inactive,inactive,inactive,inactive,inactive,inactive,inactive,inactive,inactive,inactive,inactive,inactive,–,inactive,inactive,inactive
O=C1NCN(c2ccccc2)C12CCN(CC1COc3ccccc3O1)CC2 (stereo not drawn),inactive,inactive,inactive,inactive,inactive,8.91 µM (active),inactive,inactive,inactive,–,inactive,inactive,inactive,inactive,inactive,inactive,inactive,inactive,inactive,–
CCN(CC)CCOC(=O)C(O)(c1ccccc1)c1ccccc1,inactive,inactive,inactive,inactive,inactive,inactive,inactive,inactive,inactive,inactive,inactive,inactive,inactive,inactive,inactive,inactive,inactive,inactive,–,inactive
N[C@@H](Cc1ccc(N(CCCl)CCCl)cc1)C(=O)O,12.6 µM (active),–,inactive,15.1 µM (active),–,–,inactive,–,–,–,–,inactive,inactive,inactive,–,–,–,–,10.7 µM (active),15.1 µM (active)
